{"source": "the supplement of paper PMC8728848", "binders": {"B1": {"name": "mCC1-Hexahis-Precomplexed (Mus musculus), P31809 (protein)", "chain": "MELASAHLHKGQVPWGGLLLTASLLASWSPATTAEVTIEAVPPQVAEDNNVLLLVHNLPLALGAFAWYKGNTTAIDKEIARFVPNSNMNFTGQAYSGREIIYSNGSLLFQMITMKDMGVYTLDMTDENYRRTQATVRFHVHPILLKPNITSNNSNPVEGDDSVSLTCDSYTDPDNINYLWSRNGESLSEGDRLKLSEGNRTLTLLNVTRNDTGPYVCETRNPVSVNRSDPFSLNIIYGPDTPIISPSDIYLHPGSNLNLSCHAASNPPAQYFWLINEKPHASSQELFIPNITTNNSGTYTCFVNNSVTGLSRTTVKNITVLEPVTQPFLQVTNTTVKELDSVTLTCLSNDIGANIQWLFNSQSLQLTERMTLSQNNSILRIDPIKREDAGEYQCEISNPVSVRRSNSIKLDIIFDPTQGGLSDGHHHHHH"}}, "experiment_in_all_cases": "glycan array binding signal (z-score within array); higher = stronger binding", "conditions_in_all_cases": "glycan notation: IUPAC condensed, linker removed", "key": {"[1]": {"target": "Fuc(a1-2)Gal(b1-4)GlcNAc(b1-3)[Fuc(a1-3)[Gal(b1-4)]GlcNAc(b1-6)]Gal(b1-4)Glc", "method_in_brief": "(§1)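 The binding signal is a Z-score computed within each array. Data were drawn from 3228 arrays in the Consortium for Functional Glycomics database, restricted to those with a known protein sequence. Scores were averaged over arrays of the same protein sequence at different concentrations or buffers, and over linkers, and negative values can be taken as non-binding.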"}, "[2]": {"target": "Fuc(a1-2)Gal(b1-4)[Fuc(a1-3)]GlcNAc(b1-3)Gal(b1-4)[Fuc(a1-3)]GlcNAc(b1-3)Gal(b1-4)[Fuc(a1-3)]GlcNAc", "method_in_brief": "as §1"}, "[3]": {"target": "Fuc(a1-2)[Gal(a1-3)]Gal(b1-3)GlcNAc(b1-6)GalNAc", "method_in_brief": "as §1"}, "[4]": {"target": "Fuc(a1-2)[GalNAc(a1-3)]Gal(b1-4)[Fuc(a1-3)]GlcNAc", "method_in_brief": "as §1"}, "[5]": {"target": "Fuc(a1-3)[Gal(b1-4)]GlcNAc(b1-6)GalNAc", "method_in_brief": "as §1"}, "[6]": {"target": "Fuc(a1-3)[GalNAc(b1-4)]GlcNAc6S", "method_in_brief": "as §1"}, "[7]": {"target": "Gal(a1-3)Gal(b1-3)GlcNAc(b1-2)Man(a1-3)[Gal(a1-3)Gal(b1-3)GlcNAc(b1-2)Man(a1-6)]Man(b1-4)GlcNAc(b1-4)GlcNAc", "method_in_brief": "as §1"}, "Gal(a1-4)Gal(b1-4)GlcNAc": {"target": "Gal(a1-4)Gal(b1-4)GlcNAc", "method_in_brief": "as §1"}, "[8]": {"target": "Gal(b1-3)GalNAc(a1-3)[Fuc(a1-2)]Gal(b1-4)GlcNAc", "method_in_brief": "as §1"}, "[9]": {"target": "Gal(b1-3)GlcNAc(b1-2)[Gal(b1-3)GlcNAc(b1-6)]Man(a1-6)[Gal(b1-3)GlcNAc(b1-2)Man(a1-3)]Man(b1-4)GlcNAc(b1-4)GlcNAc", "method_in_brief": "as §1"}, "[10]": {"target": "Gal(b1-3)[Fuc(a1-4)]GlcNAc(b1-3)Gal(b1-4)[Fuc(a1-3)]GlcNAc", "method_in_brief": "as §1"}, "[11]": {"target": "Gal(b1-4)GlcNAc(b1-2)[Gal(b1-4)GlcNAc(b1-4)]Man(a1-3)[Gal(b1-4)GlcNAc(b1-2)[Gal(b1-4)GlcNAc(b1-6)]Man(a1-6)]Man(b1-4)GlcNAc(b1-4)GlcNAc", "method_in_brief": "as §1"}, "[12]": {"target": "Gal(b1-4)GlcNAc(b1-3)Gal(b1-3)GalNAc", "method_in_brief": "as §1"}, "[13]": {"target": "Gal(b1-4)GlcNAc(b1-3)Gal(b1-4)GlcNAc(b1-2)Man(a1-3)[Gal(b1-4)GlcNAc(b1-3)Gal(b1-4)GlcNAc(b1-2)Man(a1-6)]Man(b1-4)GlcNAc(b1-4)GlcNAc", "method_in_brief": "as §1"}, "[14]": {"target": "Gal(b1-4)GlcNAc(b1-3)Gal(b1-4)GlcNAc(b1-3)Gal(b1-4)GlcNAc(b1-2)Man(a1-3)[Gal(b1-4)GlcNAc(b1-3)Gal(b1-4)GlcNAc(b1-3)Gal(b1-4)GlcNAc(b1-2)Man(a1-6)]Man(b1-4)GlcNAc(b1-4)GlcNAc", "method_in_brief": "as §1"}, "[15]": {"target": "Gal(b1-4)GlcNAc(b1-3)Gal(b1-4)GlcNAc(b1-3)GalNAc", "method_in_brief": "as §1"}, "[16]": {"target": "Gal(b1-4)GlcNAc(b1-3)Gal(b1-4)GlcNAc(b1-3)[Gal(b1-4)GlcNAc(b1-3)Gal(b1-4)GlcNAc(b1-6)]GalNAc", "method_in_brief": "as §1"}, "[17]": {"target": "Gal(b1-4)GlcNAc(b1-3)Gal(b1-4)GlcNAc(b1-6)[Gal(b1-3)]GalNAc", "method_in_brief": "as §1"}, "Gal3S(b1-4)Glc": {"target": "Gal3S(b1-4)Glc", "method_in_brief": "as §1"}, "[18]": {"target": "Gal3S(b1-4)[Fuc(a1-3)]Glc6S", "method_in_brief": "as §1"}, "GalNAc(b1-4)GlcNAc6S": {"target": "GalNAc(b1-4)GlcNAc6S", "method_in_brief": "as §1"}, "GalNAc3S(b1-4)GlcNAc3S": {"target": "GalNAc3S(b1-4)GlcNAc3S", "method_in_brief": "as §1"}, "GlcA(b1-6)Gal": {"target": "GlcA(b1-6)Gal", "method_in_brief": "as §1"}, "[19]": {"target": "GlcA3S(b1-3)Gal(b1-4)GlcNAc(b1-3)Gal(b1-4)Glc", "method_in_brief": "as §1"}, "GlcNAc(b1-3)Gal(b1-4)Glc": {"target": "GlcNAc(b1-3)Gal(b1-4)Glc", "method_in_brief": "as §1"}, "[20]": {"target": "GlcNAc(b1-3)Gal(b1-4)GlcNAc", "method_in_brief": "as §1"}, "[21]": {"target": "GlcNAc(b1-3)Gal(b1-4)GlcNAc(b1-2)Man(a1-3)[GlcNAc(b1-3)Gal(b1-4)GlcNAc(b1-2)Man(a1-6)]Man(b1-4)GlcNAc(b1-4)GlcNAc", "method_in_brief": "as §1"}, "[22]": {"target": "Kdn(a2-3)Gal(b1-4)[Fuc(a1-3)]GlcNAc", "method_in_brief": "as §1"}, "Man(a1-2)Man(a1-3)Man": {"target": "Man(a1-2)Man(a1-3)Man", "method_in_brief": "as §1"}, "[23]": {"target": "Man(a1-3)[Man(a1-6)]Man(a1-6)[Man(a1-2)Man(a1-3)]Man(b1-4)GlcNAc(b1-4)GlcNAc", "method_in_brief": "as §1"}, "[24]": {"target": "Man(a1-3)[Man(a1-6)]Man(a1-6)[Man(a1-3)]Man(b1-4)GlcNAc(b1-4)GlcNAc", "method_in_brief": "as §1"}, "[25]": {"target": "Neu5Ac(a2-3)Gal(b1-4)GlcNAc(b1-2)[Neu5Ac(a2-3)Gal(b1-4)GlcNAc(b1-6)]Man(a1-6)[Neu5Ac(a2-3)Gal(b1-4)GlcNAc(b1-2)Man(a1-3)][GlcNAc(b1-4)]Man(b1-4)GlcNAc(b1-4)GlcNAc", "method_in_brief": "as §1"}, "[26]": {"target": "Neu5Ac(a2-3)Gal(b1-4)GlcNAc(b1-3)Gal(b1-4)GlcNAc(b1-2)Man(a1-3)[Neu5Ac(a2-3)Gal(b1-4)GlcNAc(b1-3)Gal(b1-4)GlcNAc(b1-2)Man(a1-6)]Man(b1-4)GlcNAc(b1-4)GlcNAc", "method_in_brief": "as §1"}, "[27]": {"target": "Neu5Ac(a2-3)Gal(b1-4)GlcNAc(b1-3)Gal(b1-4)GlcNAc(b1-3)Gal(b1-4)GlcNAc(b1-2)Man(a1-3)[Neu5Ac(a2-3)Gal(b1-4)GlcNAc(b1-3)Gal(b1-4)GlcNAc(b1-3)Gal(b1-4)GlcNAc(b1-2)Man(a1-6)]GalNAc", "method_in_brief": "as §1"}, "[28]": {"target": "Neu5Ac(a2-3)Gal(b1-4)GlcNAc(b1-3)Gal(b1-4)GlcNAc(b1-3)GalNAc", "method_in_brief": "as §1"}, "[29]": {"target": "Neu5Ac(a2-3)[GalNAc(b1-4)]Gal(b1-4)GlcNAc(b1-3)GalNAc", "method_in_brief": "as §1"}, "[30]": {"target": "Neu5Ac(a2-6)Gal(b1-4)GlcNAc(b1-3)Gal(b1-4)GlcNAc(b1-3)Gal(b1-4)GlcNAc(b1-2)Man(a1-3)[Neu5Ac(a2-6)Gal(b1-4)GlcNAc(b1-3)Gal(b1-4)GlcNAc(b1-3)Gal(b1-4)GlcNAc(b1-2)Man(a1-6)]GalNAc", "method_in_brief": "as §1"}, "[31]": {"target": "Neu5Ac(a2-6)Gal(b1-4)GlcNAc(b1-3)Gal(b1-4)GlcNAc(b1-3)[Neu5Ac(a2-6)Gal(b1-4)GlcNAc(b1-3)Gal(b1-4)GlcNAc(b1-6)]GalNAc", "method_in_brief": "as §1"}, "[32]": {"target": "Neu5Ac(a2-6)Gal(b1-4)GlcNAc(b1-3)Gal(b1-4)[Fuc(a1-3)]GlcNAc(b1-3)Gal(b1-4)[Fuc(a1-3)]GlcNAc", "method_in_brief": "as §1"}, "Neu5Ac(a2-6)GalNAc": {"target": "Neu5Ac(a2-6)GalNAc", "method_in_brief": "as §1"}}, "note": "This excerpt belongs to a sample that is enriched for the strongest signals."}
{"binder": "B1", "values": [{"measurement": "glycan array binding signal (z-score)", "setting": "[1]", "value": -0.163}, {"measurement": "glycan array binding signal (z-score)", "setting": "[2]", "value": -0.097}, {"measurement": "glycan array binding signal (z-score)", "setting": "[3]", "value": -0.18}, {"measurement": "glycan array binding signal (z-score)", "setting": "[4]", "value": 0.277}, {"measurement": "glycan array binding signal (z-score)", "setting": "[5]", "value": -0.024}, {"measurement": "glycan array binding signal (z-score)", "setting": "[6]", "value": -0.231}, {"measurement": "glycan array binding signal (z-score)", "setting": "[7]", "value": -0.189}, {"measurement": "glycan array binding signal (z-score)", "setting": "Gal(a1-4)Gal(b1-4)GlcNAc", "value": -0.227}, {"measurement": "glycan array binding signal (z-score)", "setting": "[8]", "value": -0.191}, {"measurement": "glycan array binding signal (z-score)", "setting": "[9]", "value": -0.273}, {"measurement": "glycan array binding signal (z-score)", "setting": "[10]", "value": -0.217}, {"measurement": "glycan array binding signal (z-score)", "setting": "[11]", "value": -0.217}, {"measurement": "glycan array binding signal (z-score)", "setting": "[12]", "value": -0.158}, {"measurement": "glycan array binding signal (z-score)", "setting": "[13]", "value": 3.85}, {"measurement": "glycan array binding signal (z-score)", "setting": "[14]", "value": 4.96}, {"measurement": "glycan array binding signal (z-score)", "setting": "[15]", "value": 6.28}, {"measurement": "glycan array binding signal (z-score)", "setting": "[16]", "value": 4.46}, {"measurement": "glycan array binding signal (z-score)", "setting": "[17]", "value": 5.01}, {"measurement": "glycan array binding signal (z-score)", "setting": "Gal3S(b1-4)Glc", "value": -0.25}, {"measurement": "glycan array binding signal (z-score)", "setting": "[18]", "value": -0.049}, {"measurement": "glycan array binding signal (z-score)", "setting": "GalNAc(b1-4)GlcNAc6S", "value": -0.282}, {"measurement": "glycan array binding signal (z-score)", "setting": "GalNAc3S(b1-4)GlcNAc3S", "value": -0.065}, {"measurement": "glycan array binding signal (z-score)", "setting": "GlcA(b1-6)Gal", "value": -0.12}, {"measurement": "glycan array binding signal (z-score)", "setting": "[19]", "value": -0.235}, {"measurement": "glycan array binding signal (z-score)", "setting": "GlcNAc(b1-3)Gal(b1-4)Glc", "value": -0.227}, {"measurement": "glycan array binding signal (z-score)", "setting": "[20]", "value": -0.246}, {"measurement": "glycan array binding signal (z-score)", "setting": "[21]", "value": -0.184}, {"measurement": "glycan array binding signal (z-score)", "setting": "[22]", "value": -0.169}, {"measurement": "glycan array binding signal (z-score)", "setting": "Man(a1-2)Man(a1-3)Man", "value": -0.152}, {"measurement": "glycan array binding signal (z-score)", "setting": "[23]", "value": 4.18}, {"measurement": "glycan array binding signal (z-score)", "setting": "[24]", "value": -0.197}, {"measurement": "glycan array binding signal (z-score)", "setting": "[25]", "value": -0.045}, {"measurement": "glycan array binding signal (z-score)", "setting": "[26]", "value": 7.65}, {"measurement": "glycan array binding signal (z-score)", "setting": "[27]", "value": 7.6}, {"measurement": "glycan array binding signal (z-score)", "setting": "[28]", "value": -0.119}, {"measurement": "glycan array binding signal (z-score)", "setting": "[29]", "value": 3.55}, {"measurement": "glycan array binding signal (z-score)", "setting": "[30]", "value": 4.99}, {"measurement": "glycan array binding signal (z-score)", "setting": "[31]", "value": 9.54}, {"measurement": "glycan array binding signal (z-score)", "setting": "[32]", "value": -0.116}, {"measurement": "glycan array binding signal (z-score)", "setting": "Neu5Ac(a2-6)GalNAc", "value": -0.234}]}
